Here are results for 29 compounds from ChEMBL document CHEMBL4513216, “Probing the Open Global Health Chemical Diversity Library for Multistage-Active Starting Points for Next-Generation Antimalarials” (ACS Infect Dis, 2020).

The whole screen tested about 65,000 compounds, of which about 2,100 (3.2%) showed an effect of 50% or more. The median lay at about -52%. Shown is part of a subset that was picked to be rich in strong results.

The experiment has as its system Plasmodium falciparum. Put plainly: Screen against P. falciparum Asexual Blood Stage (ABS), at 5uM. Type of experiment: functional, Dd2. Conditions: tested at 5 uM.
For `O=C(C1CCCC1)N1CCOC(c2nc(-c3ncccn3)no2)C1` (centres undefined), the INHIBITION was -66.9%.

Turning to `CCc1c(C)sc2ncnc(N3CCN(C4CCOCC4)CC3)c12`, the INHIBITION is on record as 33.7%.

For `CC(C)c1nccc(CN2CCC(O)(CN3CCCCC3)C2)n1` (centres undefined), the INHIBITION is recorded as 32.8%.

Consider `CCC(C)c1noc(C2CCN(C(=O)c3ccccn3)CC2)n1` (centres undefined), for which the INHIBITION was -122%.

In the case of `CCN1CCO[C@@H]2CN(C(=O)c3ccc4[nH]ccc4c3)CC[C@@H]2C1`, the INHIBITION is recorded as -49.2%.

For `Cn1cc(C2CCCN2Cc2csc(-c3ccsc3)n2)cn1` (centres undefined), the INHIBITION was found to be -32.1%.

Consider `CCOCC(O)CN1CCN(C(=O)c2ccc(N(C)C)nc2)CC1` (centres undefined), for which the INHIBITION is given as -72.5%.

On to `CCNC(=O)O[C@H]1COCCN(c2nc3ccccc3s2)C1`, for which the INHIBITION was 54.8%.

As for `O=C1NCCN1C1CCN(Cc2nc(-c3ccsc3)no2)CC1`, the INHIBITION worked out at -14.4%.

Turning to `c1ccc(OCCCNCc2cccs2)nc1`, the INHIBITION was 19.1%.

In the case of `COc1cccc(CC2CCCN2Cc2nccn2C)c1` (centres undefined), the INHIBITION was 52%.

Take `Cc1cc(NCc2ccc(N3CCNC(=O)C3)cc2)nc(C)n1`: the INHIBITION is -39.6%.

`O=C1N(Cc2cccc(F)c2)CCC12CCCN(c1ncc(F)cn1)C2` (centres undefined): the INHIBITION is -95.8%.

Take `CN(Cc1ccccc1F)C(C(N)=O)c1ccccc1` (centres undefined): the INHIBITION was -90%.

Regarding `Cc1nc(CN2CCN(c3nc4c(s3)c(C)nn4C)CC2)cs1`, the INHIBITION was -145%.

Regarding `CC(C)CN1C(=O)C[C@@H]2[C@@H]1CCN2Cc1cccc(C#N)c1`, the INHIBITION is -105%.

As to `CCc1cc(C(=O)N2CCCC(Cc3ccc(NC)nn3)C2)on1` (centres undefined), the INHIBITION is recorded as -89.6%.

On to `Cn1nc(COc2cccnc2)c2c1CCN(CC1CC1)C2`, for which the INHIBITION was -64%.

On to `Cc1c(C(=O)NCCC(=O)N2CCCC2)cccc1-c1ccccn1`, for which the INHIBITION is -47.4%.

`Clc1cc(NCc2ncc[nH]2)nc2[nH]ccc12`: the INHIBITION is reported as -48.4%.

For `CCn1cc2c(n1)CN(Cc1cnn(C)c1)CC2COCC1CC1` (centres undefined), the INHIBITION is -28.3%.

With `O=C(c1ncoc1C1CC1)N1CCCN(CCCc2ccccc2)CC1`, the INHIBITION is reported as 69.7%.

As to `CN1CCC(Cc2cncc(-c3ccccc3C(=O)O)n2)C1` (centres undefined), the INHIBITION was -92%.

As to `CSc1nccc(N2CCC3(CCCN(Cc4cccc(C)c4)C3)C2)n1` (centres undefined), the INHIBITION is 27.2%.

On to `COCC1Cn2nnc(-c3cnn(C)c3)c2CN1Cc1ccoc1` (centres undefined), for which the INHIBITION is given as 28.8%.

Turning to `COc1cc(C(C)NCc2cscn2)ccc1SC(F)F` (centres undefined), the INHIBITION amounted to 52.5%.

As to `NC(=O)NCCC(=O)NCc1cccnc1N1CCc2ccccc2C1`, the INHIBITION was -73%.

Take `CS(=O)(=O)NC[C@]12COC[C@H]1CN(CC1CCC1)C2`: the INHIBITION was -40%.

`CNS(=O)(=O)c1cccc(C(C)NCc2ccc(F)cc2F)c1` (centres undefined): the INHIBITION is reported as -3.64%.
